The values that follow come from PubChem BioAssay (NCATS).

The structures appear in SMILES notation. Records with an inconclusive call do not appear. Calls of active or inactive are those of the source. Calls follow the shape of the dose curve; as a rule, active = well fitted cell-killing curve with a large enough effect; inconclusive = small, poorly fitted or top-dose-only effect, or effect the other way; inactive = no such curve, though single readings can be large or run the other way.
Potency is read from the fitted curve at half-maximal effect.

A short description of the assay: Quantitative High-Throughput drug screen in 47 multiple myeloma cell lines against the NCATS MIPE library collection: Karpas417_ECACC cell viability assay (AID 1918961). The settings on record: Karpas417 myeloma viability, CellTiter-Glo ATP luminescence, 48 h; viability (% of DMSO): at 45.8 µM (top of the series). In a few lines: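 Inhibition of cell viability is measured here. Each line was plated at 500 cells per well, treated with MIPE 4.0 drugs, kept 48 hours at 37C, then assayed for ATP content by CellTiter-Glo luminescence.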
(In general: Cellular ATP, detected with luciferase, serves as a proxy for viable cell number.)
As to `Cc1ccc(C(N)=O)cc1Nc1nccc(-c2cn(C(C)C)c3cnccc23)n1`, the Potency is 2960 nM (active).
As to `CN(c1ncccc1CNc1nc(Nc2ccc3c(c2)CC(=O)N3)ncc1C(F)(F)F)S(C)(=O)=O`, the Potency was 1870 nM (active).
As to `COC(=O)C[C@](O)(CCCC(C)(C)O)C(=O)O[C@@H]1C(OC)=C[C@]23CCCN2CCc2cc4c(cc2[C@H]13)OCO4`, the Potency entry is “inactive”.
To `Cc1ccc(NC(=O)C2(c3ccc4c(c3)OC(F)(F)O4)CC2)nc1-c1cccc(C(=O)O)c1` belongs 46.9 nM (active); to `Fc1cc(-c2cccc3ncc(-c4cnn(C5CCNCC5)c4)nc23)cc(F)c1CN1CCOCC1`, 418 nM (active); to `O=C(CCCCCCNC(=O)c1cnc(N(c2ccccc2)c2ccccc2)nc1)NO`, 590 nM (active).
Take `COc1ccc(OC)c(-c2nnc3ccc(-c4ccc(OC)c(O[C@@H]5CCOC5)c4)nn23)c1`: the Potency is 10500 nM (active).
As for `C[C@@H](Oc1cc(-c2cnn(C3CCNCC3)c2)cnc1N)c1c(Cl)ccc(F)c1Cl`, the Potency is 2640 nM (active).
To `O=C(c1ccc(Nc2nccc(-c3cc4ccccc4s3)n2)cc1)N1CCC(N2CCCC2)CC1` belongs 2090 nM (active); to `CC(C)c1ccc(Cn2ccc3c4c(N)nc(NC5CC5)nc4ccc32)cc1`, 10500 nM (active).
Then `COc1cc2c(cc1-c1c(C)noc1C)ncc1[nH]c(=O)n([C@H](C)c3ccccn3)c12`, with 148 nM (active).
To `OCCCNc1cc(-c2ccnc(Nc3cccc(Cl)c3)n2)ccn1` belongs 46.9 nM (active); to `C[C@H]1C[C@@H]2[C@@H]([C@@H](O)C[C@@]3(C)[C@H]2CC[C@]3(O)C(=O)CO)[C@@]2(C)C=CC(=O)C=C12`, 132 nM (active); to `NC(=O)Nc1cc(-c2cccc(F)c2)sc1C(=O)N[C@H]1CCCNC1`, 83.3 nM (active).
Turning to `COc1cc2c(Oc3ccc(NC(=O)C4(C(=O)Nc5ccc(F)cc5)CC4)cc3F)ccnc2cc1OCCCN1CCOCC1`, the Potency was 2350 nM (active).
